Bioassay records: PubChem BioAssay, National Center for Advancing Translational Sciences (NCATS)
Pf growth 48h: inhibits P. falciparum growth in the first generation, 48 h; 310,000 tested, 5.9% active; P. falciparum luciferase growth in erythrocytes, 48 h; Potency, µM (series often up to 28.7 µM), inactives show at the highest dose activity change, negative = inhibition, hits mostly inhibitors; AID 504832; note: % is set by controls: 0 for no effect and ±100 for the full control effect
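Compounds are pin-transferred into medium, infected erythrocytes (2% hematocrit, 0.1% parasitemia final) are added, and plates sit one parasite generation at 37 C in 5% CO2. Detection reagent is then added and luminescence measured.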
SARS PLP yeast: inhibitors of SARS-CoV papain-like protease in yeast. S. cerevisiae expressing SARS-CoV PLpro, growth rescue. Potency, µM (highest dose often 32.9 µM), for the others: at the highest dose activity, positive = growth rescue, hits mostly activators. 330,000 tested, 0.19% active. AID 485353; calls by dose curve; note: 0% is about no effect; nearly all actives have a fitted effect of over 55% in size
Pf growth 96h: inhibits malaria parasite growth, 96 h | P. falciparum luciferase reporter growth, 96 h | Potency, µM (top dose mostly 28.7 µM), for inactives: at the highest dose activity change, negative = inhibition, hits mostly inhibitors | 320,000 tested, 6.9% active; note: % is set by controls: 0 for no effect and ±100 for the full control effect
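Luminescence readout: decreased luciferase signal marks inhibited growth of reporter-expressing P. falciparum in infected red cells (2% hematocrit, 0.05% parasitemia final), exposed to compound two generations (96 h, 37 C, 5% CO2).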
AMA1-RON2 inh: AMA1-RON2 (P. falciparum) interaction inhibition | 360,000 tested, 0.2% active | AlphaScreen AMA1-biotinylated RON2 peptide binding | Potency, µM (top dose mostly 58.2 µM), inactives show at the highest dose activity change, negative = inhibition, usual class: inhibitors;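 note: 0% = vehicle wells and -100% = peptide control; nearly all actives have a fitted effect of over 45% in size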
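AMA1 (3D7) with his tag at 25 nM final met compounds first, then biotinylated RON2 peptide at 25 nM; detection used donor plus acceptor beads, 10 µg/mL apiece, read by AlphaScreen after 30 min at room temperature.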
Numbers without * were called inactive; ? = inconclusive; . = no result given; [ ] = remark or other dose. Most compounds without a hit are left out; they make up all but 9.4% or so of the library. Unless noted, calls come from the whole dose curve; as a rule, active = well fitted curve in the direction sought with a large enough effect; inconclusive = small, poorly fitted or top-dose-only effect, or another doubt; inactive = no such curve, though single readings can be large; an effect the other way counts as inactive or inconclusive. Potency is the fitted concentration of half-maximal effect.

SMILES | Pf growth 48h | SARS PLP yeast | Pf growth 96h | AMA1-RON2 inh
CCCCn1c2ccc(F)cc2c2nnc(SCCN3CCCCC3)nc21 | ? | -10.9% | -1.8% | -3.9%
CN(C)CCCN(C(=O)c1ccc2c(c1)CCCC2)c1nc2ccc(Cl)cc2s1 | 8.28µM* | -35.8% | 1.85µM* | ?
Cc1cccc(COC(=O)Nc2ccc(NC(=O)c3ccccc3Cl)cc2)c1 | 4.3% | 0.0% | -24.4% | 9.3%
Fc1ccc(C(c2nnnn2C2CCCC2)N2CCN(Cc3ccccc3)CC2)cc1 (centres undefined) | 9.28µM* | 1.1% | . | 34.6%
Cc1cccc(N(CC(=O)NCc2ccc3c(c2)OCO3)C(=O)CCC(=O)Nc2ccccn2)c1 | 13.1µM* | 8.6% | 160.6% | -4.9%
CN(C(=O)c1cc2c(s1)-c1ccccc1S(=O)(=O)C2)c1ccccc1F | ? | -2.6% | ? | -7.0%
COc1ccc(-n2c(CCc3ccccc3)nnc2SCC(=O)NCc2ccccc2)cc1 | . | 15.4% | 10.4µM* | -15.5%
COc1ccc(-c2csc(NC(=O)c3ccco3)n2)cc1 | 270.2% | -71.8% | -21.5% | 0.0%
CCC(=O)N1c2ccccc2NC2=C(C(=O)CCC2)C1c1cccnc1 (centres undefined) | -7.9% | -2.1% | 4.5% | -2.8%
Cc1cccc(C)c1NC(=O)Cn1nnc(C(=O)Nc2ccc(F)cc2F)c1N | 39.4% | 1.5% | 36.1% | 5.4%
O=C(Nc1cc(F)cc(F)c1)c1ccc(NCCCN2CCCCCC2)c([N+](=O)[O-])c1 | ? | 2.2% | ? | -13.1%
COc1ccc(C(C(=O)NCC2CCCO2)N(C(=O)CNC(=O)c2cccs2)c2ccc(C)cc2)cc1OC (centres undefined) | 10.4µM* | 0.3% | -3.9% | -10.6%
O=c1oc2ccccc2cc1-c1nnc(NCc2ccco2)s1 | . | 9.4% | 186.5% | -28.6%
Oc1cccc(/C=N/NC(=S)Nc2cccnc2)c1O | 0.0828µM* | -11.9% | ? | -46.1%
CCOCCCNC(=O)c1ccc(OC)c(OC2CCN(C(C)C)CC2)c1 | 12.6% | 4.4% | 14.7µM* | 14.6%
COc1ccc(NC(=O)CN(C)C(=O)Cc2c[nH]c3ccccc23)cc1 | ? | -6.3% | ? | 0.5%
COc1cc(NC(=O)C2CCC(CNc3c(N4CCCCC4)c(=O)c3=O)CC2)cc(OC)c1 (centres undefined) | 11.7µM* | 0.9% | 5.1% | -2.6%
CSC1=NCCN1C(=O)c1ccc(C)cc1 | -1.0% | -0.9% | 19.9% | 3.5%
CN(CCCCCCN(C)Cc1ccccc1O)Cc1ccccc1O | ? | -0.4% | ? | ?
O=C1C=C(NCc2ccc(Cl)cc2)CCC1 | 8.0% | -12.5% | -79.7% | 13.2%
Cn1c(SCc2ccon2)nc2ccccc2c1=O | 0.9% | -2.2% | ? | -1.3%
Cn1c(CNC(=O)Nc2cccc(Cl)c2)nnc1SCc1ccccc1 | ? | -7.7% | 13.1µM* | 12.5%
CCC(C)C(NC(=O)C(N)CC(C)C)C(=O)NC(CCC(=O)OCc1ccccc1)C(N)=O (centres undefined) | . | -5.2% | 20.2% | -3.2%
CN(C)CCn1c(=O)n(-c2cccc(Cl)c2)c(=O)c2c3c(sc21)CCCCC3 | 13.1µM* | 0.9% | ? | -26.5%
COc1ccccc1NC(=O)C(C)N1CCN(C/C=C/c2ccccc2)CC1 (centres undefined) | 13.1µM* | -5.6% | 17.3% | -6.3%
SMILES | Pf growth 48h | SARS PLP yeast | Pf growth 96h | AMA1-RON2 inh
COc1cccc(NC(=O)c2ccc(NCCCN3CCC(C)CC3)c([N+](=O)[O-])c2)c1 | 2.08µM* | -0.9% | ? | -14.1%
Cc1ccc(C)c(C(C)NC(=S)NC2CCCCC2)c1 (centres undefined) | 13.1µM* | -4.1% | 36.5% | 2.7%
COCCOC(=O)C1=C(N)Oc2c(oc(CO)cc2=O)C1c1c(F)cccc1Cl (centres undefined) | . | 5.1% | 4.65µM* | 0.9%
CCn1c(/C=C/c2ccc(O)c(O)c2)nc2ccccc2c1=O | ? | 3.5% | ? | -4.8%
COc1ccccc1C1Nc2cccc3cccc(c23)N1 | ? | -11.6% | -10.1% | -27.8%
CC1Sc2n(c3ccccc3[n+]2C)N=C1c1ccccc1 (centres undefined) | 0.928µM* | -16.4% | -102.1% | 4.0%
CCCCOC(=O)C1=C(C)NC2=C(C(=O)CCC2)C1c1cc(OC)ccc1OC (centres undefined) | . | -1.2% | 13.1µM* | -8.5%
Cc1nc(=O)c(-c2ccccc2)c(C)n1-c1ccc(C(=O)O)cc1 | -22.7% | ? | 1.65µM* | -0.3%
